From PubChem BioAssay
In the library only some 1% were active in any assay of this set; here they are far more common.
ugtP null kill – compounds lethal to S. aureus RN4220 ugtP deletion mutant; OD600 growth, 16 h; growth inhibition, % (no concentration beside the values); hit rate 0.54% among 330,000; in the data active = growth inhibition above about 68%
PriA SSB inh – blocks PriA binding to SSB C-terminal tail; AlphaScreen SSBct-PriA binding, biotinylated peptide; inhibition, % at 33 µM; hit rate 0.6% among 430,000; AID 1272365; in the data active = inhibition mostly above about 37%, no sharp cut-off; inactive = mostly below about 20%
Sa RN4220 lethal – kills Staphylococcus aureus RN4220. S. aureus RN4220 growth, OD600, 16 h. inhibition, % (no concentration beside the values). AID 1259311. hit rate 0.33% among 330,000; in the data active = inhibition above about 85%
Each line names hits and unclear results; the compound was inactive in the other large screens; ! = not confirmed by another sample.

O=S(=O)(NCC(c1cccs1)N1CCc2ccccc21)c1ccccc1 (stereo not drawn)	none (no result: ugtP null kill, Sa RN4220 lethal)
NCC(O)c1cccs1 (stereo not drawn)	none (no result: ugtP null kill, Sa RN4220 lethal)
CCc1ccc(CSc2nccn2-c2ccccc2)cc1	PriA SSB inh 63.0
Cn1cccc(C(=O)N2CC(Oc3nccs3)C2)c1=O	none (no result: ugtP null kill, Sa RN4220 lethal)
CCOc1ccccc1C(=O)NCCC(O)c1ccco1 (stereo not drawn)	none (no result: ugtP null kill, Sa RN4220 lethal)
O=C(O)c1ccccc1Nc1ccc([N+](=O)[O-])c2nonc12	PriA SSB inh 57.4!
CC(C)(C)C(=O)NC(=S)NNC(=O)c1sc2ccccc2c1Cl	ugtP null kill 97.4, Sa RN4220 lethal 93.9
O=C(Nc1nnc(-c2ccc(Br)s2)o1)c1nc2ccccc2s1	none (no result: ugtP null kill, Sa RN4220 lethal)
CN(Cc1ccc(C(F)(F)F)cc1)C(=O)c1ccc(Oc2ccccc2)cc1	none
COCc1cc(N2CCCCC2)nc(-c2ccccc2)n1	none
CS(=O)(=O)c1ccc2nc(NC(=O)c3ccccc3Cl)sc2c1	none
O=C(CCc1ccccc1O)NN=Cc1ccc(Sc2cccc3cccnc23)o1	PriA SSB inh 93.5
COc1ccc(Cc2nnc(SCC(=O)N3CCN(c4ccccc4)CC3)o2)cc1	none
COc1ccc(S(=O)(=O)NCc2ccco2)cc1C(=O)O	PriA SSB inh 38! (no result: ugtP null kill, Sa RN4220 lethal)
CSc1nnc(NC(=O)c2ccccc2Cl)s1	none (no result: ugtP null kill, Sa RN4220 lethal)
CCc1ccc(/C=C/C(=O)c2cc(Br)ccc(=O)c2O)cc1	ugtP null kill 95.5, Sa RN4220 lethal 100.1
O=Cc1ccc(Sc2ncccn2)o1	none
N#Cc1nc(-c2ccco2)oc1N1CCCC1	none
Oc1cccc(C=NNc2ccccn2)c1	none (no result: ugtP null kill, Sa RN4220 lethal)
O=C(Cc1ccc([N+](=O)[O-])cc1)NN=Cc1ccc([N+](=O)[O-])o1	none (no result: ugtP null kill, Sa RN4220 lethal)
Cc1ccc(-n2ncc3c(=O)[nH]c(SCC(=O)N4CCCC4)nc32)cc1C	none
Cc1ccc(OCc2nc(C#N)c(N3CCC(C)CC3)o2)cc1	PriA SSB inh 95.9 (no result: ugtP null kill, Sa RN4220 lethal)
Cc1ccc(OCc2nc(C#N)c(N3CCN(c4ccccc4)CC3)o2)cc1	PriA SSB inh 74.2 (no result: ugtP null kill, Sa RN4220 lethal)
CCOC(=O)c1cc2c(OC)ccc(OC)c2n1CC(=O)c1ccccc1	ugtP null kill 89.4
O=S(=O)(NCC(c1ccco1)N1CCc2ccccc21)c1ccccc1 (stereo not drawn)	PriA SSB inh 25.0!
CC1CCCC(C)N1CC(O)COc1ccccc1Cl (stereo not drawn)	none (no result: ugtP null kill, Sa RN4220 lethal)
O=C(Nc1cccc(C(F)(F)F)c1)c1cccnc1N1CCN(CCO)CC1	none
CN1CCN(c2ccccc2NC(=O)c2ccc(N3CCCC3)c([N+](=O)[O-])c2)CC1	none
COc1ccc(Nc2cccc3ccccc23)cc1	PriA SSB inh 49.7
Cc1cc(=O)n2c(-c3ccc(NC(=O)Nc4ccc(C)c(F)c4)cc3)csc2n1	none (no result: ugtP null kill, Sa RN4220 lethal)
CCC(C)Nc1ccc(NC(C)CC)cc1 (stereo not drawn)	PriA SSB inh 39.6 (no result: ugtP null kill, Sa RN4220 lethal)
Cc1ccccc1-n1c(SCC(N)=O)nc2sc(-c3ccccc3)cc2c1=O	none
CN(Cc1ccccc1F)C(=O)c1ccc(Oc2ccccc2)cc1	ugtP null kill 91
Nc1ccc(-c2nc3ccccc3s2)c(O)c1	none (no result: ugtP null kill, Sa RN4220 lethal)
Cc1ccc(/C=C2\SC(=S)N(Cc3ccccc3)C2=O)o1	none
CCOC(=O)c1sc(NC(=O)c2ccncc2)c(C(=O)OCC)c1C	none (no result: ugtP null kill, Sa RN4220 lethal)
O=C(CSc1ncc(-c2ccccc2)[nH]1)N1CCCc2ccccc21	PriA SSB inh 39.0 (no result: ugtP null kill, Sa RN4220 lethal)
O=C(Nc1nnc(C(F)(F)F)s1)C1COc2ccccc2O1 (stereo not drawn)	ugtP null kill 88.4
O=C(CCS(=O)(=O)c1ccccc1)NCCn1ccc(-c2ccsc2)n1	none (no result: ugtP null kill, Sa RN4220 lethal)
O=C(O)CCCc1ccc2ccc3cccc4ccc1c2c34	none
O=C(Cn1nc(-c2cccs2)c2sc(N3CCCCC3)nc2c1=O)Nc1ccc(Cl)cc1	none (no result: ugtP null kill, Sa RN4220 lethal)
Cc1ccc(O)c(C2=NCCNC(C(F)(F)F)=C2)c1	none
CCc1nnc(-c2ccc(NC(=O)c3ccc(S(=O)(=O)N(C)C)cc3)cc2)o1	none (no result: ugtP null kill, Sa RN4220 lethal)
Cc1cc(NCCCN2CCOCC2)n2ncc(-c3ccc(Cl)cc3)c2n1	none
COC(=O)C1C(O)C(C)C(O)C(C)(O)C=CC=C(C)C(=O)Nc2c(C)c(OC(C)=O)c3c(c2O)C(=O)C(C)=C2OCOC(=C23)C(C)=CC(C)(O)C(O)C(C)C1O (stereo not drawn)	none (no result: ugtP null kill, Sa RN4220 lethal)
CCOc1ccc(/C=C/C(=O)c2cc(Br)ccc(=O)c2O)cc1	ugtP null kill 89.6
CCCc1ccc(Oc2cn[nH]c2-c2ccc(O)cc2O)cc1	ugtP null kill 90.1
